Hit rate of the full screen: of about 2,300 compounds, about 550 (24%) were called active. A selection follows. Measured potencies and affinities stand elsewhere. Unmarked numbers belong to inactive results. How the calls were made is not given here.

A short description of this test: Vero E6 cell cytotoxicity, dose response, cytotoxicity control for non-replicating M. tuberculosis project, secondary assay (AID 492998).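 Further: 100% = vehicle-treated cells and 0% = background wells.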 As to conditions: series mostly up to 20 µM; viability: at the top concentration.
With `O=C(OCCCOC(=O)c1ccc([N+](=O)[O-])o1)c1ccc([N+](=O)[O-])o1`, the “viability” value is 99.5%.

On to `Cc1ccc(C(=O)O/N=C(\N)c2cccc([N+](=O)[O-])c2)cc1`, for which the “viability” value was 88.5%. The value for `CCOC(=O)C1CCN(CCCSc2ccc(Cl)cc2)CC1` was 98.9%; that for `Cc1ccc(NC(=O)C2=C(c3ccccc3)S(=O)(=O)CCS2(=O)=O)cc1` was 94.5%; that for `C/C(=N\NC(=O)COc1ccc(C)cc1Br)c1cc([N+](=O)[O-])cs1` was 84.7%. The value for `C/C(=N\NC(=O)c1cc([N+](=O)[O-])cc([N+](=O)[O-])c1)c1ccco1` was 97%; that for `O=C(CCN1CCC(c2ccccc2)C1)c1ccccc1` (stereo not drawn) was 97.1%. As to `COC(=O)COc1ccc2c(-c3cccc([N+](=O)[O-])c3)cc(=O)oc2c1`, the “viability” value was 99.4%. The value for `CCOC(=O)c1c(NC(=O)COC(=O)c2ccccn2)sc2c1CCC2` was 97.1%; that for `COc1ccc(-c2nnn(CC(=O)OC3CCCCC3)n2)cc1OC` was 92.8%. The figure for `COc1ccc2c(c1)sc(=N)n2C` is 83.1%; for `CCOC(=O)C(C)Oc1cc(Cl)c(C=O)cc1OC` (stereo not drawn) it is 101%; for `CC1=NN(c2ccccc2)C(=O)C1C(=O)c1ccccc1` (stereo not drawn) it is 107%. As to `O=C(OCc1nc2ccccc2s1)c1ccc(Br)o1`, the “viability” value was 98%. The value for `COc1ccc(N=Cc2nc(-c3ccccc3)oc2OC(C)=O)cc1` was 99.7%; that for `Cc1ccc(NC(=O)COC(=O)C(NS(=O)(=O)c2ccc(Cl)cc2)C(C)O)cc1C` (stereo not drawn) was 98.9%. The figure for `O=C(Nc1nnc(-c2cc(Cl)ccc2Cl)o1)C1=COCCO1` is 95.4%; for `Cc1ccc(C)c(-c2nnc(NC(=O)COc3ccccc3)o2)c1` it is 71.6%; for `O=C(Nc1nnc(-c2ccccc2Cl)o1)c1ccco1` it is 109%.

As for `Cc1ccc(-c2nnc(Cc3ccc([N+](=O)[O-])cc3)o2)cc1`, the “viability” value is 104%. The value for `C/C(CC(=O)Nc1ccc(C)c(Cl)c1)=N\NC(=O)c1ccco1` was 84.7%; that for `O=C(Nc1nnc(-c2ccc(Br)cc2)o1)C1=COCCO1` was 92.6%.

Consider `O=C(Nc1nnc(-c2ccc(Br)cc2)o1)c1ccco1`, for which the “viability” value is 79.3%. The figure for `CCc1nnc(NC(=O)CN2CCN(c3ccccc3F)CC2)s1` is 111%. The figure for `CC(C)[C@H]1CN=C2N(C[C@H](C)NC(=O)CCC3CCCCC3)[C@H](Cc3ccc(O)cc3)CN21` is 93.5%. The figure for `COc1ccc(C2=Nc3ccccc3OC2)cc1` is 96.1%.

For `O=C(OCC#CCSc1nnc(-c2ccccc2)o1)c1ccco1`, the “viability” value is 97.8%.

Turning to `Cc1ccnc(NC(=O)COc2ccc3c(c2)CCC3)c1`, the “viability” value was 104%. The figure for `COCCCNC(=O)COC(=O)c1ccc(-c2nc3ccccc3s2)s1` is 95%; for `COc1ccc(C(C)=O)cc1COC(=O)c1ccc2ccccc2n1` it is 106%; for `CC1Cc2ccccc2N1C(=O)COC(=O)c1ccc(Cl)nc1` (stereo not drawn) it is 102%. The value for `Cn1c(=O)c2c(=O)cc(NNC(=O)CC#N)[nH]c2n(C)c1=O` was 110%; that for `COC(=O)COc1ccc(S(=O)(=O)NCc2ccc3c(c2)OCO3)cc1` was 106%. The value for `COc1ccc(NCC(=O)N2CCCC2)cc1Cl` was 119%; that for `CC1CCc2c(sc3nc(CSc4ncn[nH]4)[nH]c(=O)c23)C1` (stereo not drawn) was 89.9%. For the molecule `CCOC(=O)COc1ccc2c(=O)c(-c3ccccc3)coc2c1`, the “viability” value is 103%. For the molecule `C=CCN1C(=O)C2(NNc3ccccc3O2)c2ccccc21` (stereo not drawn), the “viability” value is 82%. The figure for `Cc1ccc2c(c1)C(=O)C(=O)N2CCCOc1ccccc1` is 96.2%; for `O=C(c1ccccc1)n1c(=O)c(F)cn(COCCBr)c1=O` it is 108%.

As for `Cc1cc(C)cc(NC(=O)CCc2ccc(C)o2)c1`, the “viability” value was 97%. Consider `CCc1ccc(N=CC2=C(O)CC(c3ccco3)CC2=O)cc1` (stereo not drawn), for which the “viability” value is 95.6%. The figure for `C/C(=N/NC(=O)c1ccco1)c1ccc(Br)s1` is 90.8%; for `Cc1ccc(/C=C2\SC(=S)N(C3CCS(=O)(=O)C3)C2=O)o1` (stereo not drawn) it is 89.5%.

With `COC(=O)c1ccc(CO/N=C/c2ccc(OC)cc2)o1`, the “viability” value is 99.9%.

With `CCOC(=O)COc1ccc(C(=O)NC2CCCCC2)cc1`, the “viability” value was 103%.

On to `O=c1c2c([N+](=O)[O-])cc([N+](=O)[O-])cc2sn1-c1ccc(Br)cc1`, for which the “viability” value was 77%.

On to `Cc1nc2ccc(Cl)cc2nc(C)/c1=N\O`, for which the “viability” value was 88.4%.

Regarding `O=c1c2cc(Cl)ccc2nc(-c2ccccc2Cl)n1O`, the “viability” value is 103%. The value for `O=[N+]([O-])c1ccc2nc(SCc3cn4cc(Cl)ccc4n3)[nH]c2c1` was 91.4%; that for `O=C(Oc1cccc([N+](=O)[O-])c1)c1ccc2c(=O)n3c(nc2c1)CCC3` was 96.2%; that for `N/C(=N\OC(=O)c1cccc(Br)c1)c1ccc([N+](=O)[O-])cc1` was 98.3%. On to `CCOC(=O)c1cn(Cc2cccc(Cl)c2)nn1`, for which the “viability” value was 97.6%. The figure for `O=C(O)c1ccccc1C(=O)NNc1ccc(Cl)cc1` is 104%; for `CCCCCC1CC(CC(=O)NC(=S)Nc2ccc([N+](=O)[O-])cc2)C(=O)O1` (stereo not drawn) it is 104%; for `Cc1c(Cl)cccc1NC(=O)C1COc2ccccc2O1` (stereo not drawn) it is 99.6%. The figure for `CCOC(=O)NC(=O)COC(=O)CCCSc1nc2ccccc2s1` is 104%; for `Cn1ccsc1=NC(=O)c1ccccc1F` it is 97.6%. The figure for `CCc1ccc(C(=O)NC2CCCCC2)s1` is 98.3%; for `Cc1ccc(Sc2ccc(C=C3C(=O)N(C)C(=O)N(C)C3=O)o2)cc1` it is 93%; for `Cc1cc(C(=O)NNc2cc(Cl)ccc2Cl)no1` it is 94.2%. Consider `CC(C)(C)OC(=O)NCCC(=O)Oc1ccc2ccc(=O)oc2c1`, for which the “viability” value was 93.9%.

As to `COC(=O)[C@@H](NC(=O)c1cc(COc2cncc(Cl)c2)on1)c1ccccc1`, the “viability” value was 103%. The value for `Cc1ccc(NC(=O)CN(C)CC(=O)Nc2ccc(F)c(Cl)c2)cc1` was 101%; that for `NCCNc1ccc([N+](=O)[O-])c2cccnc12` was 96.2%. In the case of `O=[N+]([O-])c1cnc(Nc2ccc(Cl)cn2)c([N+](=O)[O-])c1`, the “viability” value was 82.3%. The figure for `CCOC(=O)COc1cc([N+](=O)[O-])cc2cccnc12` is 104%; for `O=C1c2cccc3cc([N+](=O)[O-])cc(c23)C(=O)N1c1ccccc1O` it is 91.5%. The figure for `Fc1ccc(N2CCN(Cc3nnc(-c4ccccc4)o3)CC2)cc1` is 119%; for `Cc1occc1-c1nnc(-c2cc([N+](=O)[O-])cc([N+](=O)[O-])c2)o1` it is 90.4%; for `S=C(Nc1ccc2c(c1)OCO2)Nc1ccc2c(c1)OCO2` it is 83.2%. As to `CCOC(=O)c1cc(-c2csc(COc3ccccc3)n2)on1`, the “viability” value was 102%. The value for `CC(=O)N1CCC(=NNC(=O)c2cccs2)CC1` was 99.7%; that for `NC1CCN(c2c(F)cc3c(=O)c(C(=O)O)cn(C4CC4)c3c2Cl)C1` (stereo not drawn) was 102%.

By viability is commonly meant a read-out of living cells in per cent, often relative to untreated cells.

Source of the values: PubChem BioAssay AID492998 (Southern Research Specialized Biocontainment Screening …, 2010).
